Assay results published in PubChem BioAssay (NCI).
The panel holds about 83,000 compounds, 20% with a hit somewhere; the sample as a whole holds those more often.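 Each cell line was grown in a 96-well plate and treated with one concentration of compound for 48 hours. Values below 10 were considered active.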 Activity calls are given as the source filed them.

test system: T-47D breast; assay: NCI-60 one-dose screen, 48 h (100 = growth as untreated, 0 = no growth, -100 = all killed); conditions: 10 µM

Row | Compound | growth
1 | CC1(C)OC(=O)C(c2ccsc2)C(=O)O1 | 90.4% (inactive)
2 | C#Cc1cccc(NC(=O)c2ccc(Cl)cc2Cl)c1 | 95.2% (inactive)
3 | C=CCCCCCCCCCOC(C)=O | 97.9% (inactive)
4 | CCN(CC)CCCC(C)Nc1ccnc(/C=C/c2ccc(Cl)cc2)c1 (stereo not drawn) | -4.4% (active)
5 | CCOC(=O)C1OC1c1ccccc1 (stereo not drawn) | 98.8% (inactive)
6 | Oc1ccc(N=Nc2ccc(Br)cc2)c(O)c1 | 28% (inactive)
7 | Cc1cc(C(C)(C)C)cc(C)c1Br | 115% (inactive)
8 | O=C(CC(=O)c1ccccc1O)c1ccccc1 | 79.7% (inactive)
9 | CC(C)OC(=O)c1cc(NC(=S)OC(C)C)ccc1Cl | 58.3% (inactive)
10 | O=[N+]([O-])c1ccc(CO)cc1 | 88.3% (inactive)
11 | Sc1ccc(Nc2c3ccccc3nc3ccccc23)cc1 | 38% (inactive)
12 | C#C[C@H]1CCCCCC1O (stereo partly drawn) | 95.4% (inactive)
13 | CCOC(=O)CCCS(C)(=O)=O | 102% (inactive)
14 | O=C(O)COCC(=O)O | 129% (inactive)
15 | [O-][N+](=Nc1cccc(Cl)c1)c1cccc(Cl)c1 | 30.2% (inactive)
16 | OCC(O)C(O)C(O)C(O)/C=N/O (stereo not drawn) | 87.4% (inactive)
17 | CC(=O)c1ccc(C(C)(C)C)cc1 | 98.2% (inactive)
18 | CCN(CC)C(=O)/C=C(/C)c1ccccc1 | 102% (inactive)
19 | CCCCC1C(=O)N(c2ccccc2)N(c2ccccc2)C1=O | 109% (inactive)

Row | Compound | growth
20 | O=C1C=C(Nc2ccc([N+](=O)[O-])cc2)c2ccccc2C1=O | 20% (inactive)
21 | CCCCC(O)c1ccccc1 (stereo not drawn) | 87.2% (inactive)
22 | CCCCCC(C)(CC(=O)O)CC(=O)O | 104% (inactive)
23 | COc1cccc(/C=N/NC(=S)NC2CC3CCC2C3)c1O (stereo not drawn) | 35.7% (inactive)
24 | COc1cc([C@@H]2c3cc4c(cc3[C@H](O)[C@H]3COC(=O)[C@H]23)OCO4)cc(OC)c1OC | 65.5% (inactive)
25 | CCCC(C)OCC(=O)O (stereo not drawn) | 126% (inactive)
26 | C=CC[N+](C)(C)C | 103% (inactive)
27 | COc1ccc(C2(O)CCCCC2)cc1 | 98.2% (inactive)
28 | S=C1CCCCCN1 | 100% (inactive)
29 | Cc1ccc(Cl)cc1N1C(=O)CC(Sc2ccccc2N)C1=O (stereo not drawn) | 103% (inactive)
30 | CC1(C)/C(=C\CO)C2CCC1C2 (stereo not drawn) | 101% (inactive)
31 | O=[N+]([O-])c1cccc(C(F)(F)F)c1 | 105% (inactive)
32 | CC(C)CCCC(=O)O | 104% (inactive)
33 | NC(CSC(c1ccccc1)(c1ccccc1)c1ccccc1)C(=O)O (stereo not drawn) | 15.5% (inactive)
34 | c1ccc2c(N3CCCCC3)ncnc2c1 | 130% (inactive)
35 | CCCCCCCO | 104% (inactive)
36 | CC(C(=O)O)(C1CCCCC1)C1(O)CCCCC1 (stereo not drawn) | 102% (inactive)
37 | CC1(C(=O)O)NC(C(=O)O)Cc2c1[nH]c1ccccc21 (stereo not drawn) | 95.7% (inactive)
38 | O=C(/C(=N/O)c1ccccc1)c1ccccc1 | 90.2% (inactive)
